Drawing on the supplement of paper PMC9262897, “Low-cost anti-mycobacterial drug discovery using engineered E. coli” (Nature Communications, 2022), this text covers growth for eight compounds.

Counter-ions that a name gives are not always drawn. ± gives the standard deviation of the averaged measurements.

For this assay, the system named is E. coli TESEC Mtb Alr. In words: growth (OD600 after 10 h); higher = more growth (less inhibition). The conditions noted are these: compound 0.1 mM. On the procedure:
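TESEC Mtb Alr E. coli, or the Alr+ wild-type control, in 384-well plates with Prestwick library compounds at 0.1 mM and 1% DMSO, across arabinose induction levels of 1E3 to 1E7 nM. Growth is read as OD600 after 10 h at 37 °C in triplicate biological replicates.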

Setting [1] is: arabinose 1000 nM, raw OD600 reference: median of DMSO wells 0.294, cell-free background 0.041.
The mark [2] stands for this setting: arabinose 10000 nM, raw OD600 reference: median of DMSO wells 0.264, cell-free background 0.041.
[3] abbreviates: arabinose 100000 nM, raw OD600 reference: median of DMSO wells 0.201, cell-free background 0.041.
[4] abbreviates: arabinose 1000000 nM, raw OD600 reference: median of DMSO wells 0.193, cell-free background 0.041.
Where [5] appears, read: arabinose 10000000 nM, raw OD600 reference: median of DMSO wells 0.146, cell-free background 0.041.

With `C[C@]12CCC(=O)C=C1CC[C@@H]1[C@@H]2[C@@H](O)C[C@@]2(C)[C@H]1CC[C@]2(O)C(=O)CO` [Hydrocortisone base], the growth by setting is: under setting [1], 0.265 ± 0.024; under setting [2], 0.253 ± 0.0038; under setting [3], 0.173 ± 0.026; under setting [4], 0.169 ± 0.0059; under setting [5], 0.137 ± 0.0037.

With `Cc1ccc(-c2cc(C(F)(F)F)nn2-c2ccc(S(N)(=O)=O)cc2)cc1` [Celecoxib], the growth by setting is: under setting [1], 0.041 ± 0.0023; under setting [2], 0.0401 ± 0.00091; under setting [3], 0.0415 ± 0.0019; under setting [4], 0.0418 ± 0.0037; under setting [5], 0.04133 ± 0.00035.

Consider `CC(=O)Oc1cc(C(C)C)c(OCCN(C)C)cc1C` [Moxisylyte hydrochoride], for which the growth runs as follows: under setting [1], 0.245 ± 0.055; under setting [2], 0.273 ± 0.0074; under setting [3], 0.179 ± 0.017; under setting [4], 0.155 ± 0.003; under setting [5], 0.14 ± 0.00075.

`Nc1nc2n[nH]nc2c(=O)[nH]1` [Azaguanine-8]: the growth runs as follows: under setting [1], 0.241 ± 0.0083; under setting [2], 0.194 ± 0.0047; under setting [3], 0.239 ± 0.0079; under setting [4], 0.143 ± 0.0028; under setting [5], 0.132 ± 0.009.

With `CN1CCN(C(c2ccccc2)c2ccccc2)CC1` [Cyclizine hydrochloride], the growth worked out at 0.278 ± 0.011 under setting [1]; 0.256 ± 0.0077 under setting [2]; 0.188 ± 0.025 under setting [3]; 0.142 ± 0.013 under setting [4]; 0.142 ± 0.0021 under setting [5].

In the case of `CC(=O)O[C@]1(C(C)=O)CC[C@H]2[C@@H]3C=C(Cl)C4=CC(=O)[C@@H]5C[C@@H]5[C@]4(C)[C@H]3CC[C@@]21C` [Cyproterone acetate], the growth by setting is: under setting [1], 0.168 ± 0.0067; under setting [2], 0.125 ± 0.027; under setting [3], 0.122 ± 0.0081; under setting [4], 0.0693 ± 0.0035; under setting [5], 0.0975 ± 0.0046.

On to `CC(C(O)c1ccc(O)cc1)N1CCC(Cc2ccccc2)CC1` (stereo not given) [Ifenprodil tartrate], for which the growth amounted to 0.251 ± 0.019 under setting [1]; 0.276 ± 0.0052 under setting [2]; 0.194 ± 0.0092 under setting [3]; 0.143 ± 0.0037 under setting [4]; 0.172 ± 0.0094 under setting [5].

In the case of `CN(C)C(=N)NC(=N)N` [Metformin hydrochloride], the growth under setting [1] is 0.281 ± 0.026; the growth under setting [2] is 0.258 ± 0.0057; the growth under setting [3] was 0.238 ± 0.03; the growth under setting [4] was 0.178 ± 0.0068; the growth under setting [5] worked out at 0.145 ± 0.0029.
